This passage reports outcome results from PubChem BioAssay (Tox21).

Inconclusive results are not listed. Active and inactive are the calls of the source. Calls follow the shape of the dose curve; as a rule, active = well fitted cell-killing curve with a large enough effect in the repeat runs; inconclusive = weak or mixed curves, or effect the other way; inactive = flat fitted curve, though single readings scatter.

The experiment in a line: qHTS RealTime-Glo MT Cell Viability Assay in HepG2 cells - 0 hour (AID 1224889). Also: nearly all actives have a fitted effect of over 50% in size. The settings on record: RealTime-Glo luminescence; series mostly up to 76.8 µM. The source says:
U.S. Tox21 Program National Center for Advancing Translational Sciences [NCATS] NIH Chemical Genomics Center [NCGC] U.S. Environmental Protection Agency [EPA] National Institutes of Environmental Health Sciences [NIEHS] National Toxicology Program [NTP] U.S. Food and Drug Administration [FDA] Tox21 Assay Overview: Measure of cell viability is critical in the cell-base assay. Analysis of cell viability is necessary for the characterization of cell responses to cytotoxic drugs and environmental stress. A RealTime-Glo MT Cell Viability Assay to monitor cell viability in real time of continues cell culture during 40 hours of compound treatment was used to screen Tox21 10K library compounds in HepG2 cells. The RealTime-Glo MT Cell Viability Assay is a nonlytic, homogeneous, bioluminescent method to measure cell viability in real time using a simple, plate-based method. The assay involves adding NanoLuc luciferase and a cell-permeant prosubstrate to cells in culture. Viable cells reduce the proprietary prosubstrate to generate a substrate for NanoLuc luciferase. This substrate diffuses from cells into the surrounding culture medium, where it is rapidly used by the NanoLuc Enzyme to produce a luminescent signal. The signal correlates with the number of viable cells, making the assay well suited for cytotoxicity studies.
Tox21 Assay Protocol Summary: The mixture of HepG2 cell suspension and reagents were dispensed at 600cells/6 ul/well in 1536-well tissue culture treated black solid bottom plates using a Multidrop dispenser. After the assay plates were incubated at a 37 C/5% CO2 incubator for 5 hours, 23 nL of compounds dissolved in DMSO, positive and negative controls was transferred to the assay plate by a pintool work station. The plates were incubated at 37 C for 40 hours. The luminescence intensity were measured at 0h, 8h, 16h, 24h, 32h and 40h time points using ViewLux plate reader during compound treatment.
In general terms: qHTS replaces the single test concentration by a dilution series.
For the molecule `C#C[C@]1(O)CC[C@H]2[C@@H]3CCC4=CC(=O)CCC4=C3C=C[C@@]21CC`, the call was inactive.
For `CCCC[P+](CC)(CCCC)CCCC` (tested in a mixture with another compound), the molecule was called inactive.
Next, `CC(=O)OC(c1ccccc1)C(Cl)(Cl)Cl` (stereo not given): “inactive”.
As to `CN1C[C@H](C(=O)N[C@]2(C)O[C@@]3(O)[C@@H]4CCCN4C(=O)[C@H](Cc4ccccc4)N3C2=O)C=C2c3cccc4[nH]cc(c34)C[C@H]21`, the outcome was inactive.
With `NC(=S)c1c(Cl)cccc1Cl`, the molecule was called inactive.
For the molecule `C[N+]1(CCF)[C@@H]2CC[C@H]1CC(OC(=O)C(O)(c1ccccc1)c1ccccc1)C2` (stereo not given in full), the outcome was inactive.
Regarding `NC(=O)CF`, the call was inactive.
For `O=C(O)COc1cc(Cl)c(Cl)cc1Cl` the value was “inactive”; for `Cc1ccc2c(C)cccc2c1`, “inactive”; for `CCCSP(=S)(OCC)Oc1ccc(SC)cc1` (stereo not given), “inactive”.
For `CC(C)[C@@H](C(=O)O[C@@H](C#N)c1cccc(Oc2ccccc2)c1)c1ccc(Cl)cc1`, the molecule was classed as inactive.
In the case of `C1CCNCC1`, the call was inactive.
Consider `Oc1cccc(Cl)c1`, for which the outcome was inactive.
For `COC1CC(=C(c2cccs2)c2cccs2)C[N+](C)(C)C1` (stereo not given) the value was “inactive”; for `COC(=O)C1(O)c2ccccc2-c2ccccc21`, “inactive”.
As for `CON(C)C(=O)Nc1ccc(Cl)cc1`, the molecule was classed as inactive.
In the case of `FC(Cl)(Cl)C(F)(Cl)Cl`, the outcome was inactive.
Turning to `c1ccc2c(c1)sc1ccccc12`, the outcome was inactive.
For the molecule `O=C(NCNC(=O)NC1C(=O)NC(=O)N1CO)NC1C(=O)NC(=O)N1CO` (stereo not given), the molecule was called inactive.
Turning to `O=C1NC(=O)C(=O)C(=O)N1`, the call was inactive.
For the molecule `COC1=CC(=O)O[C@@H](/C=C/c2ccc3c(c2)OCO3)C1`, the molecule was classed as inactive.
For the molecule `CC(Oc1cc(Cl)c(Cl)cc1Cl)C(=O)O` (stereo not given), the molecule was called inactive.
As for `CC(C)c1ccc(NC(=O)N(C)C)cc1`, the call was inactive.
For `SCc1ccccc1` the value was “inactive”; for `CC(Cc1ccccc1)NCc1ccccc1Cl` (stereo not given), “inactive”; for `O=S(=O)(Cl)Cl`, “inactive”.
Next, `C[C@]12CC[C@H]3[C@@H](CCC4=CC(=O)CC[C@@H]43)[C@@H]1CC[C@@H]2OC(=O)CCc1ccccc1`: “inactive”; `C[C@@H]1C[C@@H]([C@H](O)CC2CC(=O)NC(=O)C2)C(=O)[C@@H](C)C1`: “inactive”; `C=CC(=O)NC(C)(C)CC(C)=O`: “inactive”.
`N#CC(C#N)=Cc1ccc(O)c(O)c1`: the call was inactive.
Turning to `CCC1(CCC(C)C)C(=O)NC(=O)NC1=O`, the molecule was classed as inactive.
For the molecule `O=C(Cc1ccccc1)c1ccccc1`, the outcome was inactive.
On to `CCCCCCCCCCCCN(C)C`, for which the result was inactive.
For `COc1cc(CC(C)N)c(OC)cc1Br` (stereo not given), the molecule was called inactive.
On to `CC1(C)[C@H](C(=O)O[C@H](C#N)c2cccc(Oc3ccccc3)c2)[C@@H]1C=C(Br)Br`, for which the result was inactive.
In the case of `Nc1ccc2c(c1)Cc1ccccc1-2`, the molecule was classed as inactive.
As for `CCCCCCCCn1sccc1=O`, the outcome was inactive.
Take `CC(C)CCCCCCCOC(=O)c1ccccc1C(=O)OCCCCCCCC(C)C`: the molecule was called inactive.
For the molecule `C=CCSSCC=C`, the call was inactive.
As to `CN(C)C(=O)Nc1cccc(OC(=O)NC(C)(C)C)c1`, the molecule was classed as inactive.
